# According to PMC7862700, “An all-to-all approach to the identification of sequence-specific readers for epigenetic DNA modifications on cytosine”:
# Assays:
# Experiment in all cases: DAPPL (digital affinity profiling via proximity ligation, sequencing); 10 mM Tris-HCl pH 7.5, 50 mM NaCl, 1 mM DTT, 4% glycerol, room temperature, 30 min; GST-TFs on glutathione beads, 16-mer random dsDNA library, 0.1% formaldehyde crosslink after washing; high values mean tight binding
# [1] = target: T1, FLI1 (Homo sapiens, UniProt Q01543 1-452); details: protein: recombinant; tags: N-terminal GST; dsDNA, one strand shown
# T1 sequence: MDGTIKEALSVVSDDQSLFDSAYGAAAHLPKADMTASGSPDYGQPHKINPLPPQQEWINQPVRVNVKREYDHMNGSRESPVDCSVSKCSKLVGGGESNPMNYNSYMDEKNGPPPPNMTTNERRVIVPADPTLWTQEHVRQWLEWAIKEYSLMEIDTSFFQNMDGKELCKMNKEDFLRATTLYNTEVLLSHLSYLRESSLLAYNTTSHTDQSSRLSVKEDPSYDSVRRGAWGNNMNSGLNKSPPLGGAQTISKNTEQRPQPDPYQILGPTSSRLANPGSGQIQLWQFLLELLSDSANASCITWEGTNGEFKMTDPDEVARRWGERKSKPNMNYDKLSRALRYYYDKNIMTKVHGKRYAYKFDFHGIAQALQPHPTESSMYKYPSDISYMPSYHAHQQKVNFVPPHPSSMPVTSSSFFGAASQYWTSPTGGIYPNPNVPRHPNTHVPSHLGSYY
# In short: (§1)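 The binding signal reported is, for every hexamer, its read frequency for a factor over its read frequency for the tag-only sample. Reads came from pools of yeast-expressed, GST-fused human transcription factors on glutathione beads, barcoded with DNA and mixed with that sample, which were incubated with 200 nmole of a random double-stranded 16-mer DNA library in Tris/NaCl/DTT/glycerol buffer at room temperature for 30 min. After washing, the pools were crosslinked with 0.1% formaldehyde, proximity-ligated with BsaI/T4 ligase for 1 h at 37 °C, PCR-amplified and sequenced on an Illumina NextSeq500.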
# [2] = target: T2, ELK1 (Homo sapiens, UniProt P19419 1-428); details: protein: recombinant; tags: N-terminal GST; dsDNA, one strand shown
# T2 sequence: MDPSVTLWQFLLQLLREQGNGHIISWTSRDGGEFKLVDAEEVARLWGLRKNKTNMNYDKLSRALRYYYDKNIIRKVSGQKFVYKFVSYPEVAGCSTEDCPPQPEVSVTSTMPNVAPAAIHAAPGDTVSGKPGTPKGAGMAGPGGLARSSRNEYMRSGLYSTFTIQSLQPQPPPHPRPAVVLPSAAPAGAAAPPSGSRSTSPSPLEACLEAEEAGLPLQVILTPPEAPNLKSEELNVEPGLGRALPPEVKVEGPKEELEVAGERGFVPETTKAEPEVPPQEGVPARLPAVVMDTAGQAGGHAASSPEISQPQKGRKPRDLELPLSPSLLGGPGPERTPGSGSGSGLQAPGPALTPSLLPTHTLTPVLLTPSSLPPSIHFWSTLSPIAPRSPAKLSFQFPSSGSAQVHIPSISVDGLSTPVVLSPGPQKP
# In short: as §1
# [3] = target: T3, GABPA (Homo sapiens, UniProt Q06546 1-454); details: protein: recombinant; tags: N-terminal GST; dsDNA, one strand shown
# T3 sequence: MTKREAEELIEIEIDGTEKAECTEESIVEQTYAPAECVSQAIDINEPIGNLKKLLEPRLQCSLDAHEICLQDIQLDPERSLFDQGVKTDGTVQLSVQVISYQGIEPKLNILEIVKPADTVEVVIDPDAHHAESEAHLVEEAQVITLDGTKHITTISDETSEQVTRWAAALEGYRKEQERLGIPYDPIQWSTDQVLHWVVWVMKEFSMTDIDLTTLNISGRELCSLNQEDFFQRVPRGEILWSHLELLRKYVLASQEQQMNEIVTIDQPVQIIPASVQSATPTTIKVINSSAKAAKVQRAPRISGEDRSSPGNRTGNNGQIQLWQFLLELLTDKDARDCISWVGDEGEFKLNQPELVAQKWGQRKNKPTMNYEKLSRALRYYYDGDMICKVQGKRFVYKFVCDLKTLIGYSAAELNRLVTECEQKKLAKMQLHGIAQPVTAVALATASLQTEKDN
# In short: as §1
# [4] = target: T4, ERG (Homo sapiens, UniProt P11308 1-479); details: protein: recombinant; tags: N-terminal GST; dsDNA, one strand shown
# T4 sequence: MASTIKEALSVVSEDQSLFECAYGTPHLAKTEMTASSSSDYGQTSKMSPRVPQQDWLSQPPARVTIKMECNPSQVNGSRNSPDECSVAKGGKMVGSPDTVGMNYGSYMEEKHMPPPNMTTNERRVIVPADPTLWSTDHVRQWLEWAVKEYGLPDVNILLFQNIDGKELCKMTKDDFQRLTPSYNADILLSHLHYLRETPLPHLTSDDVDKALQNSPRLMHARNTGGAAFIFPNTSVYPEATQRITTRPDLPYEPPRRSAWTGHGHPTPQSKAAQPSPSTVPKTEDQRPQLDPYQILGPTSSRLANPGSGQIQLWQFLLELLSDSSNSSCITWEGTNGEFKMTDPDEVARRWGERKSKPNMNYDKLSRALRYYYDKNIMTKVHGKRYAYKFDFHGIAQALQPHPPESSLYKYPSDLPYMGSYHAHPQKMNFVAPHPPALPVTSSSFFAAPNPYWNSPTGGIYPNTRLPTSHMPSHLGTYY
# In short: as §1
# [5] = target: ELF1 (Homo sapiens, UniProt P32519 1-619); details: protein: recombinant; tags: N-terminal GST; dsDNA, one strand shown
# Chain of ELF1 (P32519 whole entry): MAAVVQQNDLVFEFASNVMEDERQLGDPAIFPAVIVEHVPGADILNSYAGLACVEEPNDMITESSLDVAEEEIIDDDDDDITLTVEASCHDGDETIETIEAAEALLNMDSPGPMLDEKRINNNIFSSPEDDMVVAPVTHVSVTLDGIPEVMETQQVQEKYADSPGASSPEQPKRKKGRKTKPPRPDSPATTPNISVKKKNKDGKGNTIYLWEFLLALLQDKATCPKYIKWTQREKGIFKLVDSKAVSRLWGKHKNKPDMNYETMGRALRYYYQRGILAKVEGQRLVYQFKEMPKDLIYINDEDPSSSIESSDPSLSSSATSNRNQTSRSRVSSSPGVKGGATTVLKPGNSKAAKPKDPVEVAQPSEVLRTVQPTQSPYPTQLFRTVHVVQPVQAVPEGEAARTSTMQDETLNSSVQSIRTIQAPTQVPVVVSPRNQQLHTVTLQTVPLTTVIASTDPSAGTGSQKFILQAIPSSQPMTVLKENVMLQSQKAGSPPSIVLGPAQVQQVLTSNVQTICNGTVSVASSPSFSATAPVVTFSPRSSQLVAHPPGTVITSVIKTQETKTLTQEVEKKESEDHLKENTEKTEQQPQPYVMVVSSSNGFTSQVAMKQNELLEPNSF
# In short: as §1
# [6] = target: T5, EHF (Homo sapiens, UniProt Q9NZC4 1-300); details: protein: recombinant; tags: N-terminal GST; dsDNA, one strand shown
# T5 sequence: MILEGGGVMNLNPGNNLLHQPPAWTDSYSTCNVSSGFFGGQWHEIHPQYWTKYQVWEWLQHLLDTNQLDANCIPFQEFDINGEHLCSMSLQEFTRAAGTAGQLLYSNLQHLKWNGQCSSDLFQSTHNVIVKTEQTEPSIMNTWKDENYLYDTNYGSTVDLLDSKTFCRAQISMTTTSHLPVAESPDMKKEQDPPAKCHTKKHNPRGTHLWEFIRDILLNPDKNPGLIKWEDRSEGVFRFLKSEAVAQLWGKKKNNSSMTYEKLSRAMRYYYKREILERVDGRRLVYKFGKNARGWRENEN
# In short: as §1
# [7] = target: SPI1 (Homo sapiens, UniProt P17947 1-270); details: protein: recombinant; tags: N-terminal GST; dsDNA, one strand shown
# In short: as §1
# [8] = target: SPIB (Homo sapiens, UniProt Q01892 1-262); details: protein: recombinant; tags: N-terminal GST; dsDNA, one strand shown
# Chain of SPIB (Q01892 whole entry): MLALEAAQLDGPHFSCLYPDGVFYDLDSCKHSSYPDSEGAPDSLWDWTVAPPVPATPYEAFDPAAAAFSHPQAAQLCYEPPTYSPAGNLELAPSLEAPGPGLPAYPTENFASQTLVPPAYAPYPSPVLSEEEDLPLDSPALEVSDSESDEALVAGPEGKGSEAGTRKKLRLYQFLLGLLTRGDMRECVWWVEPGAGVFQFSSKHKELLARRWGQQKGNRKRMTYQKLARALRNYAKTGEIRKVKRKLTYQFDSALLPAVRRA
# In short: as §1
# [9] = target: T6, ELK3 (Homo sapiens, UniProt P41970 1-407); details: protein: recombinant; tags: N-terminal GST; dsDNA, one strand shown
# T6 sequence: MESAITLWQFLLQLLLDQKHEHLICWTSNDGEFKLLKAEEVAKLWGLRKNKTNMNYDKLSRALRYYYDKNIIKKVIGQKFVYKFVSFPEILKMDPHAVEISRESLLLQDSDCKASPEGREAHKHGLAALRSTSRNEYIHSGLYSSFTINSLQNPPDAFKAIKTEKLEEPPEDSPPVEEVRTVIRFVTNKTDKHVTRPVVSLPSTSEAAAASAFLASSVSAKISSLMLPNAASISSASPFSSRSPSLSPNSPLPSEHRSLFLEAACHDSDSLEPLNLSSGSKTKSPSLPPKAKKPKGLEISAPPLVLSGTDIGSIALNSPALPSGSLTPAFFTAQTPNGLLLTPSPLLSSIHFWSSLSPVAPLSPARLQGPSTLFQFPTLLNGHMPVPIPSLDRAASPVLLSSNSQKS
# In short: as §1
# [10] = target: T7, FEV (Homo sapiens, UniProt Q99581 1-238); details: protein: recombinant; tags: N-terminal GST; dsDNA, one strand shown
# T7 sequence: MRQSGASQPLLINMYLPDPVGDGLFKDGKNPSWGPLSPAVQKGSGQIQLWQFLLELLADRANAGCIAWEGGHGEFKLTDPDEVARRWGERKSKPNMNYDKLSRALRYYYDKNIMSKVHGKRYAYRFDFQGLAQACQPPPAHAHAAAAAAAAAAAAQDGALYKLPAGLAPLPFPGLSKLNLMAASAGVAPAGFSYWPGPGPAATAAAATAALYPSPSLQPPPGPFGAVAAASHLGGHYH
# In short: as §1
# [11] = target: ETV5 (Homo sapiens, UniProt P41161 1-510); details: protein: recombinant; tags: N-terminal GST; dsDNA, one strand shown
# Chain of ETV5 (P41161 whole entry): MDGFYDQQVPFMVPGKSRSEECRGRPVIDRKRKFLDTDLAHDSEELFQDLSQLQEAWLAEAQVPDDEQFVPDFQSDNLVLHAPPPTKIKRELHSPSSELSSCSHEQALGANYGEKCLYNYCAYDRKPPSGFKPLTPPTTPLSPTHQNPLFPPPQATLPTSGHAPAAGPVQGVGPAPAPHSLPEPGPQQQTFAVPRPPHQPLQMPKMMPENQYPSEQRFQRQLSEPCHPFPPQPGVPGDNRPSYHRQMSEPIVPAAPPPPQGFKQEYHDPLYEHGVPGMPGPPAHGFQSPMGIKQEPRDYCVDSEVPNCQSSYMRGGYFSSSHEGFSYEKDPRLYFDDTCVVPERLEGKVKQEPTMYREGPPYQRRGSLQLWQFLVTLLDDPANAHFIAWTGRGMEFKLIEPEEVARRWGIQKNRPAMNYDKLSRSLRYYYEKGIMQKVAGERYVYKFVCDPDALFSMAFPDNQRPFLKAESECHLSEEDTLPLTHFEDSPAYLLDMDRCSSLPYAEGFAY
# In short: as §1
# [12] = target: HSF1 (Homo sapiens, UniProt Q00613 1-529); details: protein: recombinant; tags: N-terminal GST; chain copies: 3; dsDNA, one strand shown
# Chain of HSF1 (Q00613 whole entry): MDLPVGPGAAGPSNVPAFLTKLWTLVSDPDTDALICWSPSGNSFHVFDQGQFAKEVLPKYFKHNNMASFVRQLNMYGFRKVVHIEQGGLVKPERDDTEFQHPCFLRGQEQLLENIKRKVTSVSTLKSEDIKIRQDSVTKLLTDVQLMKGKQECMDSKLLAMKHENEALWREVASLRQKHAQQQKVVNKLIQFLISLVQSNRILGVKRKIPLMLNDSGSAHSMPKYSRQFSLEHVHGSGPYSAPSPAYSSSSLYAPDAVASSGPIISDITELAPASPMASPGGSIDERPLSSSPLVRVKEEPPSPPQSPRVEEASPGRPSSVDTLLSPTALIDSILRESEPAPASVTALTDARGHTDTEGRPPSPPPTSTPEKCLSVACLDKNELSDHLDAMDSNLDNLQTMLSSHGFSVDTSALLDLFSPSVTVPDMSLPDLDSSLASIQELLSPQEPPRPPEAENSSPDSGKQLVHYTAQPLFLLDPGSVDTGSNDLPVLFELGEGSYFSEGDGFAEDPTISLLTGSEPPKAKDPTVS
# In short: as §1
# [13] = target: T8, SPIC (Homo sapiens, UniProt Q8N5J4 1-248); details: protein: recombinant; tags: N-terminal GST; dsDNA, one strand shown
# T8 sequence: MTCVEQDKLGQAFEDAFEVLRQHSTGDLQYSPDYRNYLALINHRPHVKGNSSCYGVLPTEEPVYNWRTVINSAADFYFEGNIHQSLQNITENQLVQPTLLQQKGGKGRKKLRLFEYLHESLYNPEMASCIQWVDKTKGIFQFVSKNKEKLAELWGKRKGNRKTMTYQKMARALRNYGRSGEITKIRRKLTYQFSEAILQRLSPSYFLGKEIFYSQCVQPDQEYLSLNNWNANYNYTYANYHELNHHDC
# In short: as §1
# [14] = target: ELF4 (Homo sapiens, UniProt Q99607 1-663); details: protein: recombinant; tags: N-terminal GST; dsDNA, one strand shown
# Chain of ELF4 (Q99607 whole entry): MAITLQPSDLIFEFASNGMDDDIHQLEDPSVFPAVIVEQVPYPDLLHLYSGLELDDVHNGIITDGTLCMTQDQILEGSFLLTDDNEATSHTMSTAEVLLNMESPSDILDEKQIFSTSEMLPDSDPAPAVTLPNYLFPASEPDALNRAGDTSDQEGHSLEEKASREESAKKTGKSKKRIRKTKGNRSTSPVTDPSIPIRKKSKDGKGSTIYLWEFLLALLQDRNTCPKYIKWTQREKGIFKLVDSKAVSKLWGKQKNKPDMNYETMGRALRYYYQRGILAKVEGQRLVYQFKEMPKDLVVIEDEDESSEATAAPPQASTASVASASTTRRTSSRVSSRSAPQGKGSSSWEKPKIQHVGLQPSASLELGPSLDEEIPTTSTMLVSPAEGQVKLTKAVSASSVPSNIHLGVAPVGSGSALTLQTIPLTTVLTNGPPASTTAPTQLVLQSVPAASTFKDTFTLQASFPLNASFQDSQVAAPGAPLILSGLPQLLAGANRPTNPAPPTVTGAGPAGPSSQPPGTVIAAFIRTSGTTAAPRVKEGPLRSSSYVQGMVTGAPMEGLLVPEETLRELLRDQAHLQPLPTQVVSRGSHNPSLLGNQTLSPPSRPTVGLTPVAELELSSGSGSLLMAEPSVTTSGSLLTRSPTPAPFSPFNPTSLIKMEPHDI
# In short: as §1
# [15] = target: T9, ELK4 (Homo sapiens, UniProt P28324-2 1-405); details: protein: recombinant; tags: N-terminal GST; dsDNA, one strand shown
# T9 sequence: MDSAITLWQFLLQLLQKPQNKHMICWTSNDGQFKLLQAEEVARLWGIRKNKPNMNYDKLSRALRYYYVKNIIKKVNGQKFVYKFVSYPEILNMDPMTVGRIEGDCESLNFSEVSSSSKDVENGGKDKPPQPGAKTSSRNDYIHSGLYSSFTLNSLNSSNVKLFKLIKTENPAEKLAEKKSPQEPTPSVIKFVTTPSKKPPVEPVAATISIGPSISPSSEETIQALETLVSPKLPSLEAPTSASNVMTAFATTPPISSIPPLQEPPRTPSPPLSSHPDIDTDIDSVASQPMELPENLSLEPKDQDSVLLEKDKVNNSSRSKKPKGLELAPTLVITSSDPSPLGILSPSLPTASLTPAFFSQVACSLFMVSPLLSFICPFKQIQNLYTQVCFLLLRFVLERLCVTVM
# In short: as §1
# [16] = target: T10, ETV2 (Homo sapiens, UniProt O00321 1-342); details: protein: recombinant; tags: N-terminal GST; dsDNA, one strand shown
# T10 sequence: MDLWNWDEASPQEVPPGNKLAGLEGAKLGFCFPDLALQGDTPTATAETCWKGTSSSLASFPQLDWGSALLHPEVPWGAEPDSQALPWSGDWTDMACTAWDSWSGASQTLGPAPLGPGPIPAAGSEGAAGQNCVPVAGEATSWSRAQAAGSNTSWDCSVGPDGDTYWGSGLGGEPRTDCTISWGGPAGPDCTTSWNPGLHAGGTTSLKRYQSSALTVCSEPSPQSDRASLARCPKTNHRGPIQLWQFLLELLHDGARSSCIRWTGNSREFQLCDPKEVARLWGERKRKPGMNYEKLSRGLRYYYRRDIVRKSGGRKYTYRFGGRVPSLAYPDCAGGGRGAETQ
# In short: as §1
# [17] = target: T11, ELF3 (Homo sapiens, UniProt P78545 1-371); details: protein: recombinant; tags: N-terminal GST; dsDNA, one strand shown
# T11 sequence: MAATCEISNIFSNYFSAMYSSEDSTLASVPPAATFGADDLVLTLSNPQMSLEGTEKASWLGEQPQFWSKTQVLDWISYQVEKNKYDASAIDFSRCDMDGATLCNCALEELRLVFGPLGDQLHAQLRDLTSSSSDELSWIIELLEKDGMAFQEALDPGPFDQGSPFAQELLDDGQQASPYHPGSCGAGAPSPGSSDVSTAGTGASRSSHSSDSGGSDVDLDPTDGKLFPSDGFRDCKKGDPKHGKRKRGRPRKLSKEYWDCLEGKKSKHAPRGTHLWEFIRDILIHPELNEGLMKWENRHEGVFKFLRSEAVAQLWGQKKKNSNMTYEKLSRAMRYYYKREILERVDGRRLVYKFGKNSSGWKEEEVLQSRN
# In short: as §1
# [18] = target: CRX (Homo sapiens, UniProt O43186 1-299); details: protein: recombinant; tags: N-terminal GST; dsDNA, one strand shown
# Chain of CRX (O43186 whole entry): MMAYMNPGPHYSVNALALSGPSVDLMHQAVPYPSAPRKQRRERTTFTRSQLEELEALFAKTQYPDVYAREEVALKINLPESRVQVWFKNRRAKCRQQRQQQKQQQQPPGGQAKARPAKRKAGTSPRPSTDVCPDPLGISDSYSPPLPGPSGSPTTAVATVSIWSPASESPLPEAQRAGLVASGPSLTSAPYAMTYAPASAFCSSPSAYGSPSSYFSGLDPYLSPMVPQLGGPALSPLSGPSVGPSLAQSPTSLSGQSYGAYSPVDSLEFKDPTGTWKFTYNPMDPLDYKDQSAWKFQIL
# In short: as §1
# [19] = target: ETV1 (Homo sapiens, UniProt P50549 1-477); details: protein: recombinant; tags: N-terminal GST; dsDNA, one strand shown
# Chain of ETV1 (P50549 whole entry): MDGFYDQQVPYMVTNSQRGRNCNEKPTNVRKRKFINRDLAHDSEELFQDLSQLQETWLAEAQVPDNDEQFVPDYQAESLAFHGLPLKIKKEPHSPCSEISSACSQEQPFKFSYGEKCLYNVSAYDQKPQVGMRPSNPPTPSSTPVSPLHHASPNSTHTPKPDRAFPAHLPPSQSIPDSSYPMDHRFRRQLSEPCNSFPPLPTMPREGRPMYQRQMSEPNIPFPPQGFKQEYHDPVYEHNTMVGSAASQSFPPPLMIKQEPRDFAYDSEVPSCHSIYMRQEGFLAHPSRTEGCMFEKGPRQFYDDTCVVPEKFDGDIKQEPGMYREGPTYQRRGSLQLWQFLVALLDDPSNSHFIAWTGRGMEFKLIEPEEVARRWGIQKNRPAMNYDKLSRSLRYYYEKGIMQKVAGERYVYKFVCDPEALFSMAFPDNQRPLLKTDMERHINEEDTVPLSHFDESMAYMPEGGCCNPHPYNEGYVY
# In short: as §1
sequence,measurement,setting,value
CTGTAC,binding signal,[1],"1.28 fold enrichment (6-mer frequency, TF over GST control)"
same,binding signal,[2],"1.31 fold enrichment (6-mer frequency, TF over GST control)"
same,binding signal,[3],"1.23 fold enrichment (6-mer frequency, TF over GST control)"
same,binding signal,[4],"1.39 fold enrichment (6-mer frequency, TF over GST control)"
same,binding signal,[5],"1.38 fold enrichment (6-mer frequency, TF over GST control)"
same,binding signal,[6],"1.33 fold enrichment (6-mer frequency, TF over GST control)"
same,binding signal,[7],"1.4 fold enrichment (6-mer frequency, TF over GST control)"
same,binding signal,[8],"1.3 fold enrichment (6-mer frequency, TF over GST control)"
same,binding signal,[9],"1.24 fold enrichment (6-mer frequency, TF over GST control)"
same,binding signal,[10],"1.44 fold enrichment (6-mer frequency, TF over GST control)"
same,binding signal,[11],"1.34 fold enrichment (6-mer frequency, TF over GST control)"
same,binding signal,[12],"1.02 fold enrichment (6-mer frequency, TF over GST control)"
same,binding signal,[13],"1.41 fold enrichment (6-mer frequency, TF over GST control)"
same,binding signal,[14],"1.33 fold enrichment (6-mer frequency, TF over GST control)"
same,binding signal,[15],"1.43 fold enrichment (6-mer frequency, TF over GST control)"
same,binding signal,[16],"1.39 fold enrichment (6-mer frequency, TF over GST control)"
same,binding signal,[17],"1.26 fold enrichment (6-mer frequency, TF over GST control)"
same,binding signal,[18],"1.06 fold enrichment (6-mer frequency, TF over GST control)"
same,binding signal,[19],"1.42 fold enrichment (6-mer frequency, TF over GST control)"
